Source: PubChem BioAssay (Tox21)
Inconclusive results are not listed. Activity calls are given as the source filed them. The call rests on the fitted dose curve; in most records, active means well fitted activation curve with a large enough effect in the signal ratio in the repeat runs, with a control signal flat (not every such curve was filed as active); inconclusive means weak or mixed curves; inactive means flat fitted curve, though single readings scatter; the % refers to the signal ratio.

assay: qHTS assay for small molecule activators of the heat shock response signaling pathway (AID 743210); conditions: HeLa HSE-bla reporter, beta-lactamase ratio, 5 h; series mostly up to 62.6 µM; activation: at the top concentration
From the text: U.S. Tox21 Program National Center for Advancing Translational Sciences [NCATS] NIH Chemical Genomics Center [NCGC] U.S. Environmental Protection Agency [EPA] National Institutes of Environmental Health Sciences [NIEHS] National Toxicology Program [NTP] U.S. Food and Drug Administration [FDA] Tox21 Assay Overview: Various chemicals, environmental and physiological stress conditions may lead to the activation of heat shock response/ unfolded protein response (HSR/UPR). There are three heat shock transcription factors (HSFs) (HSF-1, -2, and -4) mediating transcriptional regulation of the human HSR. To identify the compounds that activate HSR signaling, HSE-bla HeLa cell line (Invitrogen, Carlsbad, CA, USA) containing a beta-lactamase reporter gene under the control of the heat shock response elements was used to screen the Tox21 10K compound library.
Tox21 Assay Protocol Summary: The CellSensor HSE-bla HeLa cells (Invitrogen, Carlsbad, CA, USA) were dispensed at 1500 cells/6uL/well into 1536-well black wall/clear bottom plates using a Multidrop combi (Thermo Fisher Scientific, Waltham, MA) dispenser. After the assay plates were incubated at 37 C and 5% CO2 overnight, 23 nL of compounds dissolved in DMSO, positive controls or DMSO only was transferred to the assay plate by a Pintool station (Kalypsys, San Diego, CA). The plates were incubated at 37 C for 5 h. After 1 uL of LiveBLAzerTM B/G FRET substrate was added using a Flying Reagent Dispenser (Beckman Coulter, Indianapolis, IN, USA), the plates were incubated at room temperature for 2.5 h, and fluorescence intensity was measured by an Envision plate reader (PerkinElmer, Shelton, CT).
On the % scale 0 is the no-effect control and ±100 the full control effect.

Q: For `CCOC(=O)[C@H](CCc1ccccc1)N[C@@H](C)C(=O)N1Cc2ccccc2C[C@H]1C(=O)O`, which “activation” value is on record?
A: The value was 1.61% [at 81.1 µM] (inactive).

Q: Which outcome does the source give for `c1ccc2ccccc2c1` here?
A: The outcome was “inactive”.

Q: With `CC(C)NCC(O)COc1cccc2ccccc12` (stereo not given) as the molecule, how does the outcome read?
A: Its outcome is “inactive”.

Q: For `O=S(=O)(Oc1ccc(Cl)cc1Cl)c1ccccc1`, which outcome is on record?
A: Its outcome is “inactive”.

Q: With `Cc1cc(NS(=O)(=O)c2ccc(N)cc2)no1` as the molecule, how does the outcome read?
A: The outcome was “inactive”.

Q: Which outcome does the source give for `Clc1ccc(Cl)c(Cl)c1Cl` here?
A: Its outcome is “inactive”.

Q: With `NCCNCCNCCNCCN` as the molecule, how does the outcome read?
A: The outcome was “inactive”.

Q: With `Cc1cc(O)cc(C)c1Cl` as the molecule, how does the “activation” value read?
A: The value was -0.859% (inactive).

Q: Which outcome does the source give for `OC[C@@H](O)[C@@H](O)[C@H](O)[C@@H](O)CO` here?
A: Its outcome is “inactive”.

Q: With `O=C1N=C(O)CN1/N=C/c1ccc(-c2ccc([N+](=O)[O-])cc2)o1` as the molecule, how does the outcome read?
A: Its outcome is “inactive”.

Q: With `Cc1cc(=O)[nH]c(C(C)C)n1` as the molecule, how does the outcome read?
A: Its outcome is “inactive”.

Q: Which outcome does the source give for `O=C(c1ccc(O)cc1)c1ccc(O)cc1O` here?
A: Its outcome is “inactive”.

Q: With `CCCCC/C=C\C/C=C\CCCCCCCC(=O)OC` as the molecule, how does the “activation” value read?
A: The value was 0.0165% (inactive).

Q: For `CCCCC(CC)COC(C)=O` (stereo not given), which outcome is on record?
A: The outcome was “inactive”.

Q: For `c1ccc2[nH]cnc2c1`, which outcome is on record?
A: The outcome was “inactive”.

Q: For `O=C(Cl)c1c(Cl)c(Cl)c(C(=O)Cl)c(Cl)c1Cl`, which outcome is on record?
A: Its outcome is “inactive”.

Q: For `CN(CCOc1ccc(CC2SC(=O)NC2=O)cc1)c1ccccn1` (stereo not given), which outcome is on record?
A: Its outcome is “inactive”.

Q: Which “activation” value does the source give for `C=C(C#N)C(=O)OCC` here?
A: Its value is 1.29% (inactive).

Q: Which outcome does the source give for `O=C(O)c1ccc([N+](=O)[O-])cc1` here?
A: The outcome was “inactive”.

Q: For `CC(C)(C)C(=O)C1C(=O)c2ccccc2C1=O`, which outcome is on record?
A: Its outcome is “inactive”.

Q: Which outcome does the source give for `CC(C)(CO)COC(=O)C(C)(C)CO` here?
A: Its outcome is “inactive”.

Q: For `CN(C)c1ccc(C(=N)c2ccc(N(C)C)cc2)cc1`, which outcome is on record?
A: The outcome was “inactive”.

Q: Which outcome does the source give for `OCC1CCCO1` (stereo not given) here?
A: Its outcome is “inactive”.

Q: Which outcome does the source give for `Cc1ccc(C)c(C)c1` here?
A: Its outcome is “inactive”.

Q: For `O=[N+]([O-])c1cc(N(CCO)CCO)ccc1NCCO`, which “activation” value is on record?
A: Its value is 1.63% (inactive).

Q: Which “activation” value does the source give for `CCCCNC(N)=O` here?
A: Its value is 0.202% (inactive).

Q: With `Cc1ccc(N)c(S(=O)(=O)O)c1` as the molecule, how does the outcome read?
A: Its outcome is “inactive”.

Q: With `O=C(Oc1ccccc1)c1ccc(O)cc1` as the molecule, how does the outcome read?
A: Its outcome is “inactive”.

Q: With `O=C(c1cc(O)c(O)c(O)c1)c1ccc(O)c(O)c1O` as the molecule, how does the “activation” value read?
A: Its value is -1.25% (inactive).

Q: For `CCCCCCCCCCC=CC1CC(=O)OC1=O` (stereo not given), which outcome is on record?
A: The outcome was “inactive”.

Q: For `C=C(C)C(=O)OCCC[Si](OC)(OC)OC`, which outcome is on record?
A: Its outcome is “inactive”.

Q: With `NC(=O)NNc1ccccc1` as the molecule, how does the outcome read?
A: Its outcome is “inactive”.

Q: With `O=Nc1ccc(O)cc1` as the molecule, how does the outcome read?
A: Its outcome is “inactive”.

Q: Which outcome does the source give for `O=[N+]([O-])c1cccc(Cl)c1` here?
A: The outcome was “inactive”.

Q: With `CCc1ccccc1O` as the molecule, how does the outcome read?
A: The outcome was “inactive”.

Q: For `O=S(=O)(O)CCS`, which outcome is on record?
A: Its outcome is “inactive”.

Q: For `OC1CCCC1`, which outcome is on record?
A: The outcome was “inactive”.

Q: For `CN(C)c1cccc(O)c1`, which outcome is on record?
A: Its outcome is “inactive”.

Q: With `CC(C)n1c(/C=C/[C@@H](O)C[C@@H](O)CC(=O)O)c(-c2ccc(F)cc2)c2ccccc21` as the molecule, how does the outcome read?
A: Its outcome is “inactive”.

Q: For `CC(C)(N=C=O)c1cccc(C(C)(C)N=C=O)c1`, which outcome is on record?
A: Its outcome is “inactive”.
